In PubChem BioAssay:
The source made the active and inactive calls.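 Rule for the calls, unless noted: active = inhibition above 20% together with a positive visual image hit; inconclusive = visual image hit but inhibition not above 20%; inactive = no visual image hit.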

Columns and labels:
[1] = inhibitors of TNFa-induced NFkB p65 translocation, primary screen, imaging, HUVEC, MLSMR starter and 10KST1 sets (AID 438); conditions: HUVEC TNFa-induced p65 nuclear translocation; cell count: measured here: nuclei count (cytotoxicity indicator), at 2.08 µM; inhibition: at 2 µM, stronger effect = higher value, 0% TNFa-plus-vehicle, 100% no-TNFa wells;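 note: compound added about 3h40 before a 20 min TNFalpha stimulation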;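 for inhibition: signal is the nuclear over cytoplasmic p65 intensity ratio per well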
[2] = inhibitors of mutant huntingtin aggregation, primary screen, imaging, exon1htt(103Q)mCFP cells, high-content imaging (AID 483;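 active = visual image review flags a hit and inhibition of aggregation exceeds 20%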;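 note: compound exposure lasted 3 days before fixation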;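 for nuclei count: percent of the per-plate median nuclei count of sample wells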); conditions: exon1htt(103Q)mCFP cell line, aggregate imaging, at 2 µM; inhibition of aggregation: stronger effect = higher value; nuclei count: measured here: cell count, toxicity
[3] = inhibitors of E-selectin induction by TNFa, primary screen, imaging, HUVEC, immunofluorescence, MLSMR starter and 10KST1 sets (AID 487;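 active = visually confirmed hit in the image check and inhibition above 20%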;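 for inhibition: signal is fraction of cell area covered by stained E-selectin grains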;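 for nuclei count: 100% = median nuclei count of all wells on the same plate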); conditions: HUVEC TNFalpha-induced E-selectin immunofluorescence imaging, at 2 µM; inhibition: stronger effect = higher value; nuclei count: measured here: cell number, toxicity
[4] = target: Voltage-gated potassium channel subunit beta-2 (Rattus norvegicus) (UniProt P62483); assay: KvBeta enzyme negative modulators, primary screen, biochemical, NADPH fluorescence (AID 622;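 active = fluorescence slope higher than the sample average by over 3 SD, cut at about -0.22 in these data, passing the limit was not always enough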;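 note: slope of raw intensity against log time taken from 70 to 1610 s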); conditions: recombinant KvBeta, 4-cyanobenzaldehyde reduction, at 10 µM, stronger effect = higher value
[5] = target: Voltage-gated potassium channel subunit beta-2 (Rattus norvegicus) (UniProt P62483); assay: KvBeta positive modulators, primary screen, biochemical, NADPH fluorescence (AID 623;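 active = NADPH fluorescence slope more negative than the mean of all samples by about 3 SD, 99.7% confidence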;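 note: fluorescence intensity change per second fitted from 20 to 320 s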); conditions: Recombinant KvBeta, NADPH fluorescence decrease slope, 10 min; at 10 µM; stronger effect = lower value
[6] = target: Alpha-2C adrenergic receptor (Homo sapiens) (UniProt P18825); assay: modulators of alpha2C/GIRK thallium flux, primary screen, cell-based, HEK293 alpha2C/GIRK1/2 (AID 624;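 active = fluorescence slope after compound addition differing from the mean of all screened samples at 99.7% confidence, in either direction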;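 note: slope of fluorescence ratio to pre-addition baseline per second over 15 to 24 s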); conditions: thallium flux BTC fluorescence, at 10 µM, actives lie on both sides
[7] = inhibitors of Sendai virus-induced IRF3 signaling, primary screen, TLR/RLR signaling modifier project, cell-based, Sendai virus stimulus, luciferase, 10K MLSCN set (AID 602276;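 active = inhibition at or above 50% at 10 µM; inactive = inhibition below 50%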;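 note: firefly luciferase from ISG56 promoter only with Renilla not read in this screen; 0% = Sendai virus plus DMSO and 100% = medium plus DMSO without virus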); conditions: HEK293 RL24 IRF3 luciferase reporter, at 10 µM, stronger effect = higher value
[8] = inhibitors of poly I:C-induced TLR3 signaling, primary screen, cell-based, poly I:C stimulus, luciferase, 10K MLSCN set (AID 602277;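 active = inhibition of the reporter signal at or above 50%; inactive = inhibition below 50%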); conditions: HEK293-TLR3 RL24 IRF3 luciferase reporter, at 10 µM, stronger effect = higher value

Chain of Alpha-2C adrenergic receptor (Homo sapiens) (P18825 whole entry, looked up): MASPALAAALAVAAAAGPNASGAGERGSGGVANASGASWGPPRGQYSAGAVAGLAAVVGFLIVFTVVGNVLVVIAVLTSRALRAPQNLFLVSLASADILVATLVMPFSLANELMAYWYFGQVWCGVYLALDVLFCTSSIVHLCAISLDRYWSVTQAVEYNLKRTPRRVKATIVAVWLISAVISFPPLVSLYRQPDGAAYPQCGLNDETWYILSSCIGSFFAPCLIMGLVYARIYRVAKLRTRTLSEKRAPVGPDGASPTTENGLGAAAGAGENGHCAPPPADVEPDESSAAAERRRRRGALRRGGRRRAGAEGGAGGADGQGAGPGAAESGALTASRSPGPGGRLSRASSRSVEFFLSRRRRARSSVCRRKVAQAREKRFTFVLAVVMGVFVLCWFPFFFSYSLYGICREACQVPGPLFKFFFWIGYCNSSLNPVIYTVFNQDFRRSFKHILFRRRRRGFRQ
Chain of Voltage-gated potassium channel subunit beta-2 (Rattus norvegicus) (P62483 whole entry, looked up): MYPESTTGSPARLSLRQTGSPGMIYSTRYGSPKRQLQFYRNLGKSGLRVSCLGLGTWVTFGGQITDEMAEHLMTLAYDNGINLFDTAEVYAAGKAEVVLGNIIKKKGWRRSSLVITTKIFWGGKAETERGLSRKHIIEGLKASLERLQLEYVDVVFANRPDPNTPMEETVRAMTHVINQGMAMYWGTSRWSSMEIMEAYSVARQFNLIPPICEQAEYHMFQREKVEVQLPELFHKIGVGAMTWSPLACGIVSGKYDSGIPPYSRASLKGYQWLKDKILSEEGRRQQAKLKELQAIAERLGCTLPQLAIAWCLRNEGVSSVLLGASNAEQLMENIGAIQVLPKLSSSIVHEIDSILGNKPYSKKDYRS

Structure (SMILES) | cell count [1] | inhibition [1] | inhibition of aggregation [2] | nuclei count [2] [%] | inhibition [3] | nuclei count [3] [%] | fluorescence slope [4] | NADPH fluorescence slope [5] | slope [6] | inhibition [7] | inhibition [8]
CCOC(=O)N1CCN(C(=O)COc2ccc(S(=O)(=O)NC(C)C)cc2)CC1 | 623 | 6.2% (inactive) | -5.3% (inactive) | 110 | 11.5% (inactive) | 115 | -0.548 (inactive) | -3.6e-05 (inactive) | 0.00507 (inactive) | 10.8% (inactive) | 24.1% (inactive)
CCCOc1ccc(C2C(C(=O)OC)=CN(CCOC)C=C2C(=O)OC)cc1 | 356 | -11.3% (inactive) | -4.7% (inactive) | 116 | -128% (inactive) | 111 | -0.251 (inactive) | 1.3e-05 (inactive) | 0.00618 (inactive) | 15.3% (inactive) | 27.8% (inactive)
COc1ccc2cc(C(c3nnnn3C3CCCCC3)N3CCCCCC3)c3nnnn3c2c1 (stereo not drawn) | 828 | -6.7% (inactive) | -7.5% (inactive) | 108 | -10.3% (inactive) | 114 | -0.444 (inactive) | -3.1e-06 (inactive) | 0.00937 (inactive) | 7.67% (inactive) | -2.36% (inactive)
CCOCCCNC(=O)C1CCCN(S(=O)(=O)CC)C1 (stereo not drawn) | 630 | -36% (inactive) | -6.6% (inactive) | 112 | -3.3% (inactive) | 95.1 | -0.408 (inactive) | -4e-05 (inactive) | 0.00421 (inactive) | 15.1% (inactive) | 12.2% (inactive)
O=C(c1ccccc1Oc1nnnn1-c1ccccc1)N1CCOCC1 | 315 | -0.9% (inactive) | -13.9% (inactive) | 107 | -73.9% (inactive) | 113 | -0.269 (inactive) | 2e-05 (inactive) | 0.00699 (inactive) | 9.07% (inactive) | 21.2% (inactive)
CCCOc1ccc2ccccc2c1/C=N/n1cnnc1 | 209 | 4.6% (inactive) | -0.3% (inactive) | 89.4 | -4.9% (inactive) | 89.2 | -0.31 (inactive) | -1.6e-05 (inactive) | 0.008 (inactive) | 7.93% (inactive) | 3.78% (inactive)
CC1CCN(c2nc3c(c(=O)n(C)c(=O)n3C)n2Cc2ccccc2)CC1 | 666 | -3.5% (inactive) | -14.9% (inactive) | 83.4 | -81.5% (inactive) | 139 | -0.39 (inactive) | -6.1e-06 (inactive) | 0.00388 (inactive) | 12.3% (inactive) | 15.2% (inactive)
Cc1csc2nc(CSc3ccc(Cl)cc3)cn12 | 41 | -8.7% (inactive) | -15% (inactive) | 80.6 | -112% (inactive) | 138 | -0.601 (inactive) | -2e-05 (inactive) | 0.00271 (inactive) | -42.1% (inactive) | -126% (inactive)
Cc1cccnc1-n1c(CCN2C(=O)c3ccccc3C2=O)nc2ccccc2c1=O | 359 | -5.4% (inactive) | 12.7% (inactive) | 84.4 | -12.9% (inactive) | 83.7 | -0.327 (inactive) | -7.6e-06 (inactive) | 0.00629 (inactive) | 2.74% (inactive) | 2.5% (inactive)
CC1CCc2nn(CC(=O)NCCN3CCOCC3)cc2C1 (stereo not drawn) | 605 | 4% (inactive) | -0.2% (inactive) | 94.5 | 42.1% (inactive) | 97 | -0.612 (inactive) | 5.1e-06 (inactive) | 0.00648 (inactive) | 7.91% (inactive) | 24.3% (inactive)
CCc1cccc2c(=O)c(C(=O)N3CCCCCC3)c[nH]c12 | 538 | -26.5% (inactive) | 7.9% (inactive) | 87.7 | -31% (inactive) | 94.3 | -0.513 (inactive) | -5.1e-05 (inactive) | 0.0048 (inactive) | 4.31% (inactive) | -4.51% (inactive)
Oc1c(C(c2ccccc2)N2CCc3ccccc3C2)sc2ncnn12 (stereo not drawn) | 651 | 1.3% (inactive) | -23.6% (inactive) | 111 | -25.4% (inactive) | 117 | -0.618 (inactive) | -3.4e-05 (inactive) | 0.00688 (inactive) | 12.6% (inactive) | 30.7% (inactive)
CC(C)Nc1ncnc2c1cnn2-c1ccccc1 | 681 | -6.7% (inactive) | -56.3% (inactive) | 3.7 | -1.2% (inactive) | 114 | -0.589 (inactive) | -2e-05 (inactive) | 0.00563 (inactive) | -54.7% (inactive) | -180% (inactive)
Nc1cc(-c2ccc(Br)cc2)nn1S(=O)(=O)c1ccccc1 | 807 | 6.9% (inactive) | -1% (inactive) | 93.9 | -57.9% (inactive) | 109 | -0.609 (inactive) | -1.6e-05 (inactive) | 0.00722 (inactive) | 6.44% (inactive) | 32.2% (inactive)
COc1cc(NC2c3ccccc3C(=O)N2c2ccc(C)cn2)cc(OC)c1OC (stereo not drawn) | 619 | 5.5% (inactive) | 11.3% (inactive) | 85.2 | -7.5% (inactive) | 109 | -0.593 (inactive) | 1.6e-05 (inactive) | 0.00732 (inactive) | -30.9% (inactive) | -44.7% (inactive)
CCOC(=O)N1CCN(C(=O)c2ccc3c(SCC(=O)O)c4c(nc3c2)CCCC4)CC1 | 819 | -5.2% (inactive) | 14.8% (inactive) | 100 | -74.3% (inactive) | 137 | -0.542 (inactive) | 7.3e-06 (inactive) | 0.00656 (inactive) | 9.84% (inactive) | 21.6% (inactive)
COc1ccc(C(C)N2CC34C=CC(O3)C(C(=O)OCC(C)C)C4C2=O)cc1 (stereo not drawn) | 589 | 9.1% (inactive) | 3.8% (inactive) | 75.7 | 8.2% (inactive) | 93.5 | -0.541 (inactive) | -4.3e-05 (inactive) | 0.00626 (inactive) | 13.5% (inactive) | 23.7% (inactive)
CC1(C)CC(=O)c2cnc(NC(=O)Cc3ccc(Cl)cc3)nc2C1 | 382 | -0.3% (inactive) | -0.3% (inactive) | 97.2 | -20.1% (inactive) | 115 | -0.485 (inactive) | -4.8e-05 (inactive) | 0.00659 (inactive) | -25% (inactive) | 18.3% (inactive)
O=C(C1CCCN(S(=O)(=O)c2ccc(Br)s2)C1)N1CCCCCC1 (stereo not drawn) | 217 | -1.9% (inactive) | 5.7% (inactive) | 75.1 | 30.6% (inactive) | 31.6 | -0.378 (inactive) | -4.5e-05 (inactive) | 0.00305 (inactive) | 2.37% (inactive) | 13.4% (inactive)
CCOC(=O)c1sc(NC(=O)C2CC=CCC2C(=O)O)nc1C (stereo not drawn) | 406 | 2.5% (inactive) | -2.8% (inactive) | 97.8 | 19.8% (inactive) | 105 | -0.527 (inactive) | 5.4e-05 (inactive) | 0.00721 (inactive) | 21.8% (inactive) | 32.8% (inactive)
O=C(CSc1nnc(CNC(=O)c2cccs2)o1)Nc1cccc(C(F)(F)F)c1 | 262 | 3.8% (inactive) | -12.8% (inactive) | 78.7 | -14.2% (inactive) | 111 | -0.379 (inactive) | -5.5e-05 (inactive) | 0.00592 (inactive) | 6.93% (inactive) | 19.8% (inactive)
O=C(O)c1cccc(S(=O)(=O)N2CCOCC2)c1 | 378 | -0.6% (inactive) | 12.5% (inactive) | 95.2 | 20.2% (inactive) | 99.4 | -0.472 (inactive) | -0.000388 (inactive) | 0.00562 (inactive) | -16% (inactive) | -15.1% (inactive)
C=CCc1c(C)nc(SC)nc1Nc1ccc(C(=O)O)cc1 | 497 | 7.2% (inactive) | 7.3% (inactive) | 106 | -41.5% (inactive) | 118 | -0.488 (inactive) | -3.9e-05 (inactive) | 0.00683 (inactive) | 4.8% (inactive) | 21.7% (inactive)
O=C(CN1C(=O)CCS(=O)(=O)c2ccccc21)NCc1ccc(F)cc1 | 529 | -7.7% (inactive) | 13.4% (inactive) | 95.8 | -92.3% (inactive) | 124 | -0.395 (inactive) | -7.6e-05 (inactive) | 0.00557 (inactive) | 15.3% (inactive) | 8.14% (inactive)
Cc1ccc(C)c(S(=O)(=O)n2cnc3ccccc32)c1 | 262 | -5.9% (inactive) | 17.8% (inactive) | 79.3 | -42.5% (inactive) | 108 | -0.463 (inactive) | 2.3e-05 (inactive) | 0.00359 (inactive) | 14.5% (inactive) | 27.4% (inactive)
COc1ccc(-c2oc3ncn(CCN4CCOCC4)c(=N)c3c2-c2ccc(OC)cc2)cc1 | 688 | -9.5% (inactive) | 17.4% (inactive) | 75.4 | -16.4% (inactive) | 98 | -0.32 (inactive) | -6.6e-05 (inactive) | 0.00302 (inactive) | 1.98% (inactive) | -0.246% (inactive)
Cc1nc(CCNC(=O)c2ccccc2)cs1 | 347 | -6% (inactive) | 4.7% (inactive) | 102 | -51.1% (inactive) | 127 | -0.486 (inactive) | 9.5e-06 (inactive) | 0.00492 (inactive) | 9.26% (inactive) | -2.39% (inactive)
COCCCNC(=O)c1c(N)n(-c2cccc(S(N)(=O)=O)c2)c2nc3ccccc3nc12 | 245 | 7% (inactive) | -15.6% (inactive) | 98.9 | 1.4% (inactive) | 73.3 | -0.0132 (inactive) | 1.8e-09 (inactive) | 0.00575 (inactive) | 10.6% (inactive) | -0.988% (inactive)
